# Assay results taken from article PMC11006913.
# Residue numbers refer to the chain shown, from its start.
# How the values were obtained:
# Assay in all cases: PBM; 200 nM protein, PBS
# Settings in all cases: dsDNA, one strand shown
# HESX1 [1] = molecular target: HESX1 (Homo sapiens, UniProt Q9UBX0 95-180, R165K)
# HESX1 [2] = molecular target: HESX1 (Homo sapiens, UniProt Q9UBX0 95-180)
# HESX1 [3] = molecular target: HESX1 (Homo sapiens, UniProt Q9UBX0 95-180, P111T)
# HOXB4 [4] = molecular target: HOXB4 (Homo sapiens, UniProt P17483 148-234)
# Chain of HOXB4 (Homo sapiens, UniProt P17483 148-234) (P17483 148-234): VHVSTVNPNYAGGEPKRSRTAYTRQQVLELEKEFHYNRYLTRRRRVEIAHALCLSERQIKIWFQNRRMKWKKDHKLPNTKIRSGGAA
# SHOX [5] = molecular target: SHOX (Homo sapiens, UniProt O15266 103-189)
# Chain of SHOX (Homo sapiens, UniProt O15266 103-189) (O15266 103-189): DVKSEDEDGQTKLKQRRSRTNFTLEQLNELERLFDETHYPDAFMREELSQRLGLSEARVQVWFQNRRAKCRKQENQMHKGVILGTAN
# HOXB4 [6] = molecular target: HOXB4 (Homo sapiens, UniProt P17483 148-234, V174I)
# Chain of HOXB4 (Homo sapiens, UniProt P17483 148-234, V174I) (P17483 148-234 V174I): as the sequence (P17483 148-234) above, with V27I counted along it
# ALX1 [7] = molecular target: ALX1 (Homo sapiens, UniProt Q15699 118-204, L144V)
# Chain of ALX1 (Homo sapiens, UniProt Q15699 118-204, L144V) (Q15699 118-204 L144V): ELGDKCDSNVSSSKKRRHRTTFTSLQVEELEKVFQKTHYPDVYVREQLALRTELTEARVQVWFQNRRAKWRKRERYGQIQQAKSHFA
# SHOX [8] = molecular target: SHOX (Homo sapiens, UniProt O15266 103-189, R173C)
# Chain of SHOX (Homo sapiens, UniProt O15266 103-189, R173C) (O15266 103-189 R173C): as the sequence (O15266 103-189) above, with R71C counted along it
# ALX1 [9] = molecular target: ALX1 (Homo sapiens, UniProt Q15699 118-204, L144R)
# Chain of ALX1 (Homo sapiens, UniProt Q15699 118-204, L144R) (Q15699 118-204 L144R): as the sequence (Q15699 118-204 L144V) above, with V27R counted along it
# ALX1 [10] = molecular target: ALX1 (Homo sapiens, UniProt Q15699 118-204)
# Chain of ALX1 (Homo sapiens, UniProt Q15699 118-204) (Q15699 118-204): as the sequence (Q15699 118-204 L144V) above, with V27L counted along it
# NKX2-6 [11] = molecular target: T1, NKX2-6 (Homo sapiens, UniProt A6NCS4 118-204)
# T1 sequence: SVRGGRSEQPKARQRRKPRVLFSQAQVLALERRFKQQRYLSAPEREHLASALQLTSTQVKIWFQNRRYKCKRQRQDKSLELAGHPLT
# NKX2-6 [12] = molecular target: T2, NKX2-6 (Homo sapiens, UniProt A6NCS4 118-204, F151L)
# T2 sequence: T1 sequence with F34L
# CRX [13] = molecular target: CRX (Homo sapiens, UniProt O43186 26-111)
# Chain of CRX (Homo sapiens, UniProt O43186 26-111) (O43186 26-111): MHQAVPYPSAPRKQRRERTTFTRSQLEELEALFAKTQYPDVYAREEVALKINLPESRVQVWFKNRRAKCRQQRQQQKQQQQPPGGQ
# HOXA4 [14] = molecular target: HOXA4 (Homo sapiens, UniProt Q00056 201-287, W262R)
# Chain of HOXA4 (Homo sapiens, UniProt Q00056 201-287, W262R) (Q00056 201-287 W262R): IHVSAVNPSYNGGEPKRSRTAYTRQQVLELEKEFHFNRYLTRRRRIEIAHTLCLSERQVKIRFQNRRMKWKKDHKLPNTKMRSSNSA
# HOXA2 [15] = molecular target: HOXA2 (Homo sapiens, UniProt O43364 129-215, R185T)
# Chain of HOXA2 (Homo sapiens, UniProt O43364 129-215, R185T) (O43364 129-215 R185T): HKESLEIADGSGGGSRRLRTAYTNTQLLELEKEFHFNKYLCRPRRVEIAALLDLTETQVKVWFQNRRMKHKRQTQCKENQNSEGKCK
# HOXA4 [16] = molecular target: HOXA4 (Homo sapiens, UniProt Q00056 201-287, R217L)
# Chain of HOXA4 (Homo sapiens, UniProt Q00056 201-287, R217L) (Q00056 201-287 R217L): as the sequence (Q00056 201-287 W262R) above, with R17L, R62W counted along it
# CRX [17] = molecular target: CRX (Homo sapiens, UniProt O43186 26-111, E42D)
# Chain of CRX (Homo sapiens, UniProt O43186 26-111, E42D) (O43186 26-111 E42D): as the sequence (O43186 26-111) above, with E17D counted along it
# HOXA2 [18] = molecular target: HOXA2 (Homo sapiens, UniProt O43364 129-215, R185K)
# Chain of HOXA2 (Homo sapiens, UniProt O43364 129-215, R185K) (O43364 129-215 R185K): as the sequence (O43364 129-215 R185T) above, with T57K counted along it
# HOXA4 [19] = molecular target: HOXA4 (Homo sapiens, UniProt Q00056 201-287)
# Chain of HOXA4 (Homo sapiens, UniProt Q00056 201-287) (Q00056 201-287): as the sequence (Q00056 201-287 W262R) above, with R62W counted along it
# VAX1 [20] = molecular target: VAX1 (Homo sapiens, UniProt Q5SQQ9 86-172)
# Chain of VAX1 (Homo sapiens, UniProt Q5SQQ9 86-172) (Q5SQQ9 86-172): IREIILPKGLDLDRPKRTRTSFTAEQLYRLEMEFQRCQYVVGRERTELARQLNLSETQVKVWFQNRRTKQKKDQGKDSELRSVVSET
# VAX1 [21] = molecular target: VAX1 (Homo sapiens, UniProt Q5SQQ9 86-172, T142I)
# Chain of VAX1 (Homo sapiens, UniProt Q5SQQ9 86-172, T142I) (Q5SQQ9 86-172 T142I): as the sequence (Q5SQQ9 86-172) above, with T57I counted along it
# HOXA2 [22] = molecular target: HOXA2 (Homo sapiens, UniProt O43364 129-215, Y150S)
# Chain of HOXA2 (Homo sapiens, UniProt O43364 129-215, Y150S) (O43364 129-215 Y150S): as the sequence (O43364 129-215 R185T) above, with Y22S, T57R counted along it
# CRX [23] = molecular target: CRX (Homo sapiens, UniProt O43186 26-111, R41L)
# Chain of CRX (Homo sapiens, UniProt O43186 26-111, R41L) (O43186 26-111 R41L): as the sequence (O43186 26-111) above, with R16L counted along it
# HOXA4 [24] = molecular target: HOXA4 (Homo sapiens, UniProt Q00056 201-287, W262F)
# Chain of HOXA4 (Homo sapiens, UniProt Q00056 201-287, W262F) (Q00056 201-287 W262F): as the sequence (Q00056 201-287 W262R) above, with R62F counted along it
# HOXA2 [25] = molecular target: HOXA2 (Homo sapiens, UniProt O43364 129-215)
# Chain of HOXA2 (Homo sapiens, UniProt O43364 129-215) (O43364 129-215): as the sequence (O43364 129-215 R185T) above, with T57R counted along it
# VAX1 [26] = molecular target: VAX1 (Homo sapiens, UniProt Q5SQQ9 86-172, K157R)
# Chain of VAX1 (Homo sapiens, UniProt Q5SQQ9 86-172, K157R) (Q5SQQ9 86-172 K157R): as the sequence (Q5SQQ9 86-172) above, with K72R counted along it
# Chain of HESX1 (Homo sapiens, UniProt Q9UBX0 95-180, R165K) (Q9UBX0 95-180 R165K): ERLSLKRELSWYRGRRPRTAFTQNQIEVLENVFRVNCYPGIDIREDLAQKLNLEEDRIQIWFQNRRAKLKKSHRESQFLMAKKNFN
# Chain of HESX1 (Homo sapiens, UniProt Q9UBX0 95-180) (Q9UBX0 95-180): as the sequence (Q9UBX0 95-180 R165K) above, with K71R counted along it
# Chain of HESX1 (Homo sapiens, UniProt Q9UBX0 95-180, P111T) (Q9UBX0 95-180 P111T): as the sequence (Q9UBX0 95-180 R165K) above, with P17T, K71R counted along it
sequence,measurement,setting,value
AATAGTGT,binding signal,HESX1 [1],"7.52 upbm affinity estimate (log intensity, higher = more binding, comparable within an allelic series)"
same,binding signal,HESX1 [2],"7.75 upbm affinity estimate (log intensity, higher = more binding, comparable within an allelic series)"
same,binding signal,HESX1 [3],"7.31 upbm affinity estimate (log intensity, higher = more binding, comparable within an allelic series)"
CGCAGGCG,binding signal,HOXB4 [4],"7.74 upbm affinity estimate (log intensity, higher = more binding, comparable within an allelic series)"
same,binding signal,SHOX [5],"7.28 upbm affinity estimate (log intensity, higher = more binding, comparable within an allelic series)"
same,binding signal,HOXB4 [6],"7.65 upbm affinity estimate (log intensity, higher = more binding, comparable within an allelic series)"
same,binding signal,ALX1 [7],"6.44 upbm affinity estimate (log intensity, higher = more binding, comparable within an allelic series)"
same,binding signal,SHOX [8],"7.07 upbm affinity estimate (log intensity, higher = more binding, comparable within an allelic series)"
same,binding signal,ALX1 [9],"6.71 upbm affinity estimate (log intensity, higher = more binding, comparable within an allelic series)"
same,binding signal,ALX1 [10],"6.49 upbm affinity estimate (log intensity, higher = more binding, comparable within an allelic series)"
GACTCGGC,binding signal,HOXB4 [4],"7.87 upbm affinity estimate (log intensity, higher = more binding, comparable within an allelic series)"
same,binding signal,SHOX [5],"7.16 upbm affinity estimate (log intensity, higher = more binding, comparable within an allelic series)"
same,binding signal,HOXB4 [6],"7.65 upbm affinity estimate (log intensity, higher = more binding, comparable within an allelic series)"
same,binding signal,NKX2-6 [11],"9.17 upbm affinity estimate (log intensity, higher = more binding, comparable within an allelic series)"
same,binding signal,SHOX [8],"7.19 upbm affinity estimate (log intensity, higher = more binding, comparable within an allelic series)"
same,binding signal,NKX2-6 [12],"9.23 upbm affinity estimate (log intensity, higher = more binding, comparable within an allelic series)"
GATCATTA,binding signal,HOXB4 [4],"13.4 upbm affinity estimate (log intensity, higher = more binding, comparable within an allelic series)"
same,binding signal,CRX [13],"10.8 upbm affinity estimate (log intensity, higher = more binding, comparable within an allelic series)"
same,binding signal,HOXA4 [14],"10.5 upbm affinity estimate (log intensity, higher = more binding, comparable within an allelic series)"
same,binding signal,HOXA2 [15],"12.5 upbm affinity estimate (log intensity, higher = more binding, comparable within an allelic series)"
same,binding signal,HOXA4 [16],"12.4 upbm affinity estimate (log intensity, higher = more binding, comparable within an allelic series)"
same,binding signal,HOXB4 [6],"14.1 upbm affinity estimate (log intensity, higher = more binding, comparable within an allelic series)"
same,binding signal,CRX [17],"10.7 upbm affinity estimate (log intensity, higher = more binding, comparable within an allelic series)"
same,binding signal,HOXA2 [18],"13.3 upbm affinity estimate (log intensity, higher = more binding, comparable within an allelic series)"
same,binding signal,HOXA4 [19],"14.1 upbm affinity estimate (log intensity, higher = more binding, comparable within an allelic series)"
same,binding signal,VAX1 [20],"13 upbm affinity estimate (log intensity, higher = more binding, comparable within an allelic series)"
same,binding signal,VAX1 [21],"13.1 upbm affinity estimate (log intensity, higher = more binding, comparable within an allelic series)"
same,binding signal,HOXA2 [22],"10.9 upbm affinity estimate (log intensity, higher = more binding, comparable within an allelic series)"
same,binding signal,CRX [23],"10.4 upbm affinity estimate (log intensity, higher = more binding, comparable within an allelic series)"
same,binding signal,HOXA4 [24],"11.9 upbm affinity estimate (log intensity, higher = more binding, comparable within an allelic series)"
same,binding signal,HOXA2 [25],"12.6 upbm affinity estimate (log intensity, higher = more binding, comparable within an allelic series)"
same,binding signal,VAX1 [26],"13 upbm affinity estimate (log intensity, higher = more binding, comparable within an allelic series)"
